Data on 18 molecules can be found in PubChem BioAssay (EPA / NIEHS).

In general, AC50 refers to the concentration giving half of the maximal activity seen.

Assay [1] can be described thus: TOX21_p53_BLA_p2_viability: Viability Assessment in the Tox21 HCT-116 p53 Agonism Beta-lactamase Assay, Phase 2 (AID 2283591).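 Further: compound exposure lasted 16 h at 37 °C; actives lower the ATP signal meaning cytotoxicity.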 In short, it runs like this: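 Cytotoxicity readout: CellTiter-Glo ATP luminescence, 30 min at room temperature, after the beta-lactamase read. Cells were HCT116 exposed 16 h at 37C to compounds pin-transferred at 217-fold dilution from DMSO stocks.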

The nature of assay [2]: TOX21_p53_BLA_p3_viability: Viability Assessment in the Tox21 HCT-116 p53 Agonism Beta-lactamase Assay, Phase 3 (AID 2283593).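 Further: cells exposed to compound for 16 h before reading.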 In short, it runs like this:
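Cellular ATP was quantified by CellTiter-Glo luminescence, read after 30 min at room temperature. Beforehand, HCT116 cells (4000/well) received compound 5 h post-seeding, 217-fold diluted from DMSO, then incubated 16 h at 37C.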

In assay [3] the target is Cellular tumor antigen p53 (Homo sapiens) (UniProt P04637). Description: TOX21_p53_BLA_p5_ratio: Tox21 HCT-116 p53 Agonism Beta-lactamase Assay, Ratio, Phase 5 (AID 2283599). In short, it runs like this:
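Beta-lactamase reporter ratio (blue 460 nm over green 530 nm, 405 nm excitation) after 2 h CCF4-AM loading, in HCT-116 cells exposed 16 h at 37 C to compounds pinned at 217-fold dilution. Increases relative to DMSO baseline scored.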

Assay [4] is described as follows: TOX21_p53_BLA_p5_viability: Viability Assessment in the Tox21 HCT-116 p53 Agonism Beta-lactamase Assay, Phase 5 (AID 2283600). In short, it runs like this:
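HCT-116 p53 beta-lactamase reporter cells, 4000/well, were exposed to compound (pin transfer, 217-fold dilution) for 16 hours at 37C. Cellular ATP was read by CellTiter-Glo luminescence after 30 min at room temperature.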

Assay [5] concerns the target Cellular tumor antigen p53 (Homo sapiens) (UniProt P04637). Description: TOX21_p53_BLA_p3_ratio: Tox21 HCT-116 p53 Agonism Beta-lactamase Assay, Ratio, Phase 3 (AID 2283596). In short, it runs like this: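 HCT116 p53-bla cells (4000/well) given compound in DMSO (217-fold dilution) after 5 h, incubated 16 h at 37C. CCF4-AM substrate 2 h at room temperature; 460/530 nm emission ratio, gain fitted against DMSO.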

Assay [6] has the same target. Briefly: TOX21_p53_BLA_p4_ratio: Tox21 HCT-116 p53 Agonism Beta-lactamase Assay, Ratio, Phase 4 (AID 2283601). In short, it runs like this: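 Signal is the blue/green (460nm/530nm) ratio of cleaved versus uncleaved CCF4-AM substrate, read after 2 h substrate loading. Cells were HCT116 carrying the p53-responsive beta-lactamase reporter, dosed 16 h at 37C, 5% CO2; CellTiter-Glo measured in parallel.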

Assay [7] can be described thus: TOX21_p53_BLA_p4_viability: Viability Assessment in the Tox21 HCT-116 p53 Agonism Beta-lactamase Assay, Phase 4 (AID 2283597).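 Further: hits lower the luminescence signal meaning cytotoxicity.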 In short, it runs like this: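 HCT-116 p53-bla cells, 4000/well, dosed after 5 h attachment and incubated 16 h at 37 °C, 5% CO2. Viability from CellTiter-Glo ATP luminescence after 30 min at room temperature, taken after the beta-lactamase read; loss of signal indicates cytotoxicity.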

Assay [8] is described as follows: CCTE_Harrill_HTTr_Viability_MCF7: CCTE's 6-hour Cell Viability Assessment for the High-Throughput Transcriptomics (HTTr) Platform, in MCF-7 cells cultured in DMEM + 10% fetal bovine serum, Harrill Lab (AID 2284010; active means hit-call score of the fitted dose curve at least 0.9, where 1 is the maximum; inactive means score below 0.9). In short, it runs like this:
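MCF-7 cells in DMEM + 10% FBS, 384-well, exposed 6 h to an eight-point dilution series. Membrane integrity scored by high-content imaging of propidium iodide exclusion; bidirectional fit versus DMSO.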

Assay [9] is described as follows: CCTE_Harrill_HTTr_Apoptosis_MCF7: CCTE's 6-hour Apoptosis Assessment for the High-Throughput Transcriptomics (HTTr) Platform, in MCF-7 cells cultured in DMEM + 10% fetal bovine serum, Harrill Lab (AID 2284011; active means hit-call score of the fitted dose curve at least 0.9, where 1 is the maximum; inactive means score below 0.9). In short, it runs like this: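 MCF-7 cells in DMEM + 10% FBS exposed 6 h to chemicals over an eight-point dilution series. Caspase-3/7 activation imaged by high-content CellEvent Green staining; fitted bidirectionally versus DMSO.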

The nature of assay [10]: CCTE_Harrill_HTTr_CellCount_MCF7: CCTE's Cell Proliferation Assessment for the High-Throughput Transcriptomics (HTTr) Platform, Harrill Lab (AID 2284012).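 Further: intended direction is loss of nuclei count meaning fewer cells.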 In short, it runs like this:
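MCF7 cells exposed 6 hours to an eight-point dilution series; Hoechst-stained nuclei counted by high-content imaging. Bidirectional curve fitting against DMSO baseline.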

The target in assay [11] is Cellular tumor antigen p53 (Homo sapiens) (UniProt P04637). Description: TOX21_p53_BLA_p2_ratio: Tox21 HCT-116 p53 Agonism Beta-lactamase Assay, Ratio, Phase 2 (AID 2283592). In short, it runs like this:
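HCT-116 cells with p53-responsive beta-lactamase reporter, 4000 cells/well, preincubated 5 h, then compound in DMSO (217-fold dilution) for 16 h at 37C. CCF4-AM substrate 2 h at room temperature; 460/530 nm emission ratio fitted upward versus DMSO.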

Inconclusive results are not listed. Active and inactive are the calls of the source. How the source made its calls, unless noted: active means hit-call score of the fitted dose curve at least 0.9, where 1 is the maximum; inconclusive means response in the unintended direction; inactive means score below 0.9.

Cellular tumor antigen p53 (Homo sapiens), sequence (P04637 whole entry, looked up): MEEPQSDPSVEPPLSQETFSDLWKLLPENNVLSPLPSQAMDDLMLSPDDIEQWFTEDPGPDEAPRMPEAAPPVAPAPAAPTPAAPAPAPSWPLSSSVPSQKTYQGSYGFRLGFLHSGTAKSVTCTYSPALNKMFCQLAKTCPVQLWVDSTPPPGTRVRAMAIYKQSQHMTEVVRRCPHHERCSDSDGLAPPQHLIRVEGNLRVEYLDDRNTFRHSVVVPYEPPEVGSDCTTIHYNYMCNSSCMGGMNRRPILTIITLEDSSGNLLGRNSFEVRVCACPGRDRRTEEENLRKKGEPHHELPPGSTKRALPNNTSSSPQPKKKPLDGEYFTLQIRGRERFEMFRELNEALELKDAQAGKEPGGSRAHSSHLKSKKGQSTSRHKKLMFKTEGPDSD

Consider `O=[N+]([O-])c1ccc(Cl)c(Cl)c1Cl`, for which the result in [1], in [2], in [3] and in assay [4] was inactive.

As to `Oc1ccc2c3c1O[C@H]1[C@@H](O)CC[C@@]4(O)[C@@H](C2)N(CC2CCC2)CC[C@]314`, the outcome in assay [1], in [5], in assay [4] and in assay [6] was inactive.

In the case of `CN1CC[C@]23c4c5ccc(O)c4O[C@H]2[C@@H](O)CC[C@H]3[C@H]1C5`, the molecule was called inactive in assay [1], in assay [5], in [7] and in assay [3].

As to `COc1ccc2c(c1OC)C(=O)O[C@@H]2[C@H]1c2cc3c(cc2CCN1C)OCO3`, the molecule was classed as inactive in assay [1], in assay [5], in [3] and in [4].

For the molecule `COC(=O)c1ccc(CBr)cc1`, the result in assay [1], in assay [2], in assay [7] and in assay [6] was inactive.

With `c1ccc(CN2CCNCC2)cc1`, the outcome in [1], in assay [5] and in [3] was inactive.

Take `CSCCCN=C=S`: the outcome in assay [1], in assay [3] and in assay [4] was inactive. Moreover, the AC50 in assay [5] was 20.9 µM (active).

For `CNC(C)[C@@H]1CC[C@@H](N)[C@@H](O[C@H]2[C@H](O)[C@@H](O[C@H]3OC[C@](C)(O)[C@H](NC)[C@H]3O)[C@H](N)C[C@@H]2N)O1` (some centres undefined) (tested in a mixture with another compound), the call in assay [1], in [5] and in [4] was inactive.

For `Cl`, the molecule was classed as inactive in assay [1], in [2], in assay [7], in assay [4], in assay [8] and in assay [9]. Further, in [10], the molecule was classed as inactive.

Take `CN(C)CCCCCCN(C)C`: the result in assay [1], in [4] and in assay [6] was inactive.

With `c1cncc([C@@H]2CCCCN2)c1`, the outcome in [11] and in [2] was inactive.

For the molecule `CNC(C)CC1CCCCC1` (centres undefined), the result in assay [11], in [2], in assay [5], in assay [7] and in [3] was inactive.

With `O=C1C=C2C=C[C@@H]3C[C@@]2(O1)[C@H]1CCCCN31`, the outcome in assay [11], in assay [2], in assay [5], in assay [7] and in [3] was inactive.

As to `CCN(CC)CCOC(=O)C(C)(c1ccccc1)c1ccccc1`, the result in [1], in assay [7] and in assay [3] was inactive.

Take `O=C(O)c1nn(Cc2ccc(Cl)cc2Cl)c2ccccc12`: the outcome in [11], in assay [2], in assay [5], in assay [7] and in assay [3] was inactive.

In the case of `CC(Cl)(Cl)Cl`, the call in [1] and in assay [3] was inactive.

Turning to `C[C@]12CC[C@H](OS(=O)(=O)O)CC1=CC[C@@H]1[C@@H]2CC[C@]2(C)C(=O)CC[C@@H]12`, the outcome in assay [11], in [2], in assay [5], in assay [7], in assay [3] and in assay [4] was inactive. Also, the outcome in assay [6] was inactive.

`CC1=C2[C@H]3OC(=O)[C@@H](C)[C@@H]3CC[C@@]2(C)C=CC1=O`: the molecule was classed as inactive in [1], in assay [7], in assay [3], in [4] and in assay [6].
